Assay outcomes (PubChem)
A selection: hits, their analogues and other compounds. The true share with any hit is near 19%.
DT40 TDP1 CPT: growth inhibition of DT40 Tdp1-/-;hTDP1 cells with camptothecin (screen for TDP1 inhibitors); chicken DT40 Tdp1-/-;hTDP1 cells + 20 nM CPT, ATP luminescence, 48 h; Potency, µM (doses to about 46.2 µM), for the others: at the top dose activity change, negative = growth inhibition, hits mostly inhibitors; actives 12% (n = 420,000); also: potency is read from the fitted curve at half-maximal effect; nearly all actives have a fitted effect of over 55% in size
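Chicken DT40 Tdp1-/- cells stably complemented with human TDP1 were seeded at 400 cells/well in medium containing 20 nM camptothecin, exposed to pin-transferred compounds, and grown at 37 °C for at least 48 hr. Viability was read as ATP luminescence.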
IL1B secr inh: blocks inflammasome-driven IL-1 beta release. THP-1 LPS/ATP IL-1B secretion, AlphaLISA, 16 h; active compounds read low. activity change, % at 57.5 µM. actives 4.7% (n = 360,000). AID 743279; in the data active = activity change below about -50%; inconclusive = mostly about -30% to -49%
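Secreted IL-1B measured by AlphaLISA bead assay after 16 h compound exposure of THP-1 cells; compounds (final up to 57.5 uM) added 1 h before LPS (250 ng/mL) and ATP (1.25 mM) stimulation; lower signal means less secretion.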
HT1080NT lethal: kills 2HG-producing HT-1080-NT fibrosarcoma cells | HT-1080-NT fibrosarcoma viability, CellTiter-Glo ATP luminescence, 48 h | Potency, µM (series often up to 46.1 µM), for the others: at the top dose activity, negative = less viability, usual class: cytotoxic | actives 1.6% (n = 360,000) | AID 686970;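 also: NT is the 2HG producing partner of a matched IDH1 knockdown line; potency is read from the fitted curve at half-maximal effect; 0% = DMSO-treated cells and -100% = media-only wells without cells; nearly all actives have a fitted effect of over 55% in size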
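HT-1080-NT fibrosarcoma cells (2HG-overproducing), 750 cells/well in RPMI with 5% FBS, dosed after 2 h and incubated 48 h at 37C. CellTiter-Glo luminescence normalized to DMSO and no-cell wells; concentration-response curves fitted and classed.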
TDP1 cell noCPT: qHTS for Inhibitors of human tyrosyl-DNA phosphodiesterase 1 (TDP1): qHTS in cells in absence of CPT | DT40 Tdp1-/- hTDP1 cells, no CPT, ATP luminescence, 48 h | actives 15% (n = 420,000) | Potency, µM (doses to about 46.2 µM), without a hit: top-dose activity change, negative = growth inhibition, most hits filed as inhibitors | AID 686978, 2013; also: potency is read from the fitted curve at half-maximal effect; nearly all actives have a fitted effect of over 55% in size
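Chicken DT40 Tdp1-/- cells stably complemented with human TDP1 were seeded at 400 cells/well with DMSO in place of 20 nM camptothecin. After compound pinning, cells grew at least 48 hr at 37 °C; viability read by CellTiter-Glo luminescence.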
HT1080 IDH1KD tx: kills HT-1080 cells with IDH1 knockdown | HT-1080 IDH1 knockdown viability, ATP luminescence, 48 h | Potency, µM (doses to about 46.1 µM), inactives show at the highest dose activity, negative = toxicity, most hits filed as cytotoxic | actives 2% (n = 360,000);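 also: potency is read from the fitted curve at half-maximal effect; 0% = DMSO wells and -100% = cell-free medium wells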
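HT-1080-IDH1KD cells (IDH1 knocked down), 750/well in RPMI with 5% FBS, treated with compound 48 h at 37 degrees C. Viability by CellTiter-Glo luminescence, normalised to DMSO and no-cell wells; concentration-response curves classed.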
Active calls of the source: *; ? = inconclusive; nt = not tested or not shown; [ ] = dose if it differs, or a comment. Unless noted, calls follow the shape of the dose curve; as a rule, active = well fitted curve in the direction sought with a large enough effect; inconclusive = small, poorly fitted or top-dose-only effect, or another doubt; inactive = no such curve, though single readings can be large; an effect the other way counts as inactive or inconclusive. Unless noted, % is scaled to controls: 0 for no effect and ±100 for the full control effect.

SMILES	DT40 TDP1 CPT	IL1B secr inh	HT1080NT lethal	TDP1 cell noCPT	HT1080 IDH1KD tx
CCSc1nnc2c(n1)OC(c1sccc1C)N(C(C)=O)c1ccccc1-2 (stereo not drawn)	?	nt	nt	13µM*	nt
Brc1ccc2nc(-c3ccccc3)c(Cc3ccsc3)n2c1	26µM*	89	-10%	23µM*	-12%
CCOC(=O)c1sc2nc(CC(=O)OC)nc(NCCN(CC)CC)c2c1C	-21%	0	-4%	-30%	-11%
CCCCCCCCN1C(=O)[C@H](CC(=O)N2CCN(C(=O)OCC)CC2)C[C@@]2(C(=O)OC)CC(C)(C)CC=C12	13µM*	-28	?	13µM*	?
Cc1ccc(C)n1-c1sc2c(c1C#N)CCC(C)C2 (stereo not drawn)	-1%	-7	4%	?	-1%
Cc1ccc2cc(CCNC(=O)c3ccc(S(=O)(=O)N4CCCCC4)cc3)c(=O)[nH]c2c1	?	-10	-2%	23µM*	21%
Cc1ccc(-n2nc3c(=O)n(CCCC(=O)NCc4ccccc4F)nc(C)c3c2C)cc1	?	?	-1%	?	-3%
Cc1[nH]c2ccc(F)cc2c1CCN(Cc1ccncc1)C(=S)Nc1ccccc1	-9%	-70*	-28%	-25%	-19%
Cc1onc(-c2c(F)cccc2Cl)c1C(=O)N=C(N)N1CCCC1	-3%	7	20%	-17%	11%
CCOc1ccc2c(c1)C(C)=CC(C)(C)N2S(=O)(=O)c1ccc(NC(C)=O)cc1	1µM*	66	3.7µM*	1.3µM*	1.8µM*
Cc1ccc(S(=O)(=O)N2CCN(Cc3ccccc3)CC2)cc1	-27%	5	5%	-9%	7%
CCC1CN(C(=O)N2CCC(C(=O)NCCC3=CCCCC3)CC2)c2ccccc2O1 (stereo not drawn)	16µM*	nt	nt	12µM*	nt
CCC(C)(C)NC(=O)CN(Cc1ccccc1Cl)C(=O)CCC(=O)Nc1cc(C)ccn1	-2%	-23	-15%	-14%	-12%
CC(C)[C@@H]1Cc2[nH]n(C)c(=O)c2[C@H](c2ccc(F)cc2)O1	3%	4	16%	-1%	4%
CN(C)c1nc(N)nc(CSc2nnnn2-c2ccc(F)cc2)n1	-35%	32	0%	-24%	?
COc1cc(/C=N\NC(=O)c2ccc(=O)[nH]n2)cc(OC)c1OC	?	56	14%	?	26%
COCc1cc(=O)n2[nH]c(C)c(-c3ccc(Cl)cc3)c2n1	13µM*	36	-23%	16µM*	?
O=C(Nc1cccc(F)c1)c1cc(S(=O)(=O)N2CCC(C(=O)O)CC2)ccc1F	-3%	-6	0%	0%	14%
Cc1ccccc1CN1N=C(/C=C/c2ccccc2)CCC1=O	-9%	-13	0%	23µM*	0%
O=[N+]([O-])c1cccc2ccc(/C=C/c3ccc(C(F)(F)F)cc3)nc12	?	3	-1%	?	-5%
Cc1csc2nc(-c3cccc(NC(=O)c4ccccc4Cl)c3)cn12	18µM*	nt	nt	18µM*	nt
CCc1ccc([C@@H]2C[C@H]3[C@@H](CN2S(=O)(=O)c2ccc(C)cc2)C(=O)C[C@@H](c2ccc(C)cc2)N3S(=O)(=O)c2ccc(C)cc2)cc1	-9%	91	1%	?	15%
Cc1cccc(N2CCN(C(=O)C3CCN(S(=O)(=O)c4c(C)noc4C)CC3)CC2C)c1 (stereo not drawn)	8.2µM*	4	-6%	9.2µM*	0%
CCOC(=O)c1c(NC(=O)C(=O)N/N=C/c2ccc(O)c(OC)c2)sc2c1CCCCC2	?	-27	-19%	23µM*	3%
O=C(Nc1ccc2oc(-c3ccncc3)nc2c1)c1ccc(F)cc1	-3%	-7	-3%	-20%	-9%
